This is one part of a sample in which hits are shown more often than they occur.
CHX counter – affects cycloheximide protein synthesis inhibition readout, counter-screen. cell reporter, cycloheximide protein synthesis inhibition counterscreen. max response, %. 12% of 300,000 active; in the data active = max response mostly above about 13%, no sharp cut-off; inactive = mostly below about 14%; also: read at 38.3 µM for the half of the compounds with a filed dose; 0% is about no effect
Tb PYK inh – T. brucei pyruvate kinase inhibition; AID 624173; TbPYK enzyme, Kinase-Glo Plus ATP luminescence, 45 min; Potency, µM (top dose mostly 76.8 µM), inactives show at the top dose activity, negative = inhibition, usual class: inhibitors; 0.12% of 410,000 active; also: potency is read from the fitted curve at half-maximal effect; % is scaled to controls: 0 for no effect and ±100 for the full control effect; nearly all actives have a fitted effect of over 50% in size
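Activity of T. brucei pyruvate kinase was followed by Kinase-Glo Plus luminescence after the enzyme reacted 45 min at room temperature with 130 uM ADP (final) and substrate. Test compounds were added before ADP at multiple concentrations.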
Giardia FBPA inh – blocks Giardia fructose-bisphosphate aldolase activity. A8B2U2. purified Giardia FBPA. Potency, µM (doses to about 59.6 µM), for the others: at the top dose activity, negative = inhibition, most hits filed as inhibitors. 0.71% of 290,000 active; also: potency is read from the fitted curve at half-maximal effect; % is scaled to controls: 0 for no effect and ±100 for the full control effect; nearly all actives have a fitted effect of over 55% in size
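40 nM FBPA preincubated 10 min at RT with compound (up to 57.5 uM final), then substrate plus GAPDH/TPI/NAD/arsenate coupling and diaphorase/resazurin added. Fluorescence read after 20 min at RT, 525/598 nm.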
Shiga inhibitor – inhibitors of Shiga toxin in Vero cells; inhibition, % at 38.7 µM; 9.2% of 290,000 active; Vero cells, Shiga toxin protein synthesis inhibition reporter; in the data active = inhibition mostly above about 28%, no sharp cut-off; inactive = mostly below about 43%; also: 0% is about no effect
Sm TGR inh – S. mansoni TGR enzyme inhibition | purified TGR, DTNB reduction, TNB absorbance 405 nm | Q962Y6 | 3% of 360,000 active | Potency, µM (doses to about 114 µM), without a hit: top-dose activity change, negative = inhibition, usual class: inhibitors | AID 485364; also: potency is read from the fitted curve at half-maximal effect; % is scaled to controls: 0 for no effect and ±100 for the full control effect; nearly all actives have a fitted effect of over 60% in size
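Kinetic colorimetric format: TGR-catalysed, NADPH-driven DTNB reduction monitored via TNB absorbance. Enzyme dispensed at 20 nM; compound exposure 15 min at room temperature before reaction start.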
LmPK inh – inhibitors of Leishmania mexicana pyruvate kinase; Q27686; purified LmPK, Kinase-Glo ATP luminescence, 1 h; Potency, µM (top dose mostly 57.5 µM), inactives show at the top dose activity change, negative = inhibition, actives largely listed as inhibitors; 0.37% of 290,000 active; AID 1721; also: potency is read from the fitted curve at half-maximal effect; % is scaled to controls: 0 for no effect and ±100 for the full control effect
Target sequence (Q27686 whole entry, looked up): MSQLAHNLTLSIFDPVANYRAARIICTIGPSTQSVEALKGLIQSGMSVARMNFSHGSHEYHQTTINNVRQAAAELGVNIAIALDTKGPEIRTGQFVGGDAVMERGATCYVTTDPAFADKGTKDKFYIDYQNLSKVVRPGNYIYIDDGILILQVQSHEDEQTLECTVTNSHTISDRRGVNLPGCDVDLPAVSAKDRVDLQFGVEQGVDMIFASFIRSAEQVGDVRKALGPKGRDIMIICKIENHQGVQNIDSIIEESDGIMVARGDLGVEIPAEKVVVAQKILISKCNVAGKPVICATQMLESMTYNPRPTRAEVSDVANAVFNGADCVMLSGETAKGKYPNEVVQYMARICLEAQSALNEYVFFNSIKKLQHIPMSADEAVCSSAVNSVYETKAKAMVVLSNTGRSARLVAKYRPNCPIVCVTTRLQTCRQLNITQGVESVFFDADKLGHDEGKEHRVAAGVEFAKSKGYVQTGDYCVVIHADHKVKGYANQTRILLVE
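Purified LmPK (0.1 nM) with 0.5 mM PEP and 0.1 mM ADP in imidazole buffer pH 7.2 with MgCl2/KCl, 1 h at room temperature. ATP formed was read by luciferase luminescence and normalized to no-enzyme and uninhibited controls.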
Active calls of the source: *; ? = inconclusive; / = no result given; [ ] = remark or other dose. Unless noted, calls follow the shape of the dose curve; as a rule, active = well fitted curve in the direction sought with a large enough effect; inconclusive = small, poorly fitted or top-dose-only effect, or another doubt; inactive = no such curve, though single readings can be large; an effect the other way counts as inactive or inconclusive.

SMILES	CHX counter	Tb PYK inh	Giardia FBPA inh	Shiga inhibitor	Sm TGR inh	LmPK inh
CN(Cc1cccc2ccccc12)C(=O)c1cc(COc2c(F)cccc2F)on1	-3	-1%	1%	-3	0%	9%
O=C(Cc1cccc2ccccc12)N/N=C/c1ccc(Sc2cccc3cccnc23)o1	-1	/	-6%	-10	-32%	0%
CC1=C(C)CC(C(=O)NCC(=O)c2ccccc2)C(C(=O)O)C1 (stereo not drawn)	40*	-8%	3%	70*	0%	1%
COc1cccc(N2CC(O)=C(c3nc4ccccc4s3)C2=N)c1	33*	4%	-6%	54*	1%[57.1 µM]	-6%
Cn1cnnc1SCCOc1ccc(Cl)cc1	15*	6%	-3%	88	0%	-1%
C/C(=N\Nc1ccccc1)c1cccc(N)c1	23*	-8%	-13%	40	?	-1%
Cc1ccc2cc(CN(CC3CCCO3)C(=O)Nc3ccccc3F)c3nnnn3c2c1 (stereo not drawn)	45*	-5%	1%	84*	-8%	15%
C[C@H]1CN([C@@H](C)CO)C(=O)c2cc(Br)cnc2O[C@H]1CN(C)C(=O)c1ccc2c(c1)OCO2	/	11%	/	/	/	/
COc1ccc(C)cc1NC(=O)c1noc2c1CSc1ccccc1-2	/	1%	/	/	9%	/
O=C(Nc1ccc(Cl)cc1)Nc1ccc(S(=O)(=O)Nc2ncccn2)cc1	-4	1%	16%	-7	10%	0%
CC(=O)Oc1ccc(C(=O)[C@H]2[C@H]3C(=O)N(c4ccc(C)cc4)C(=O)[C@H]3[C@@H]3C=CC=NN32)cc1	24*	-11%	?	46*	?	-2%
Cc1ccc(S(=O)(=O)N2CCCCC2)cc1C(=O)NCCC1=CCCCC1	/	-2%	/	/	5%	/
Cc1cc(/C=N/Nc2nc(N)ncc2[N+](=O)[O-])c(C)n1-c1cccc(C(F)(F)F)c1	26*	/	?	62*	1%	-13%
CN(Cc1ccccc1)c1nc(-c2cccc([N+](=O)[O-])c2)nc2ccccc12	-3	-29%	-1%	-7	4%	-2%
Cc1cc(-c2nnc(SCC(=O)Nc3nc(-c4ccccc4)cs3)o2)no1	-3	-4%	-1%	20	1%	1%
CC(=O)c1ccc(NC(=O)CSc2nc(-c3ccccc3C)nc3c2c(=O)n(C)c(=O)n3C)cc1	/	4%	/	/	50µM*	/
COC(=O)c1ccc(NC(=O)c2ccc3c(c2)OCO3)cc1	24*	4%	0%	43*	-7%	-10%
O=C(NCC(=O)N1CCCCCC1)c1ccc(Br)cc1	34*	4%	5%	47*	-7%	-4%
Cc1c(C(C)(C)C)sc(=NC(=O)c2ccccc2O)n1C	38*	22%	4%	82*	2%	-1%
COc1ccc(N=Nc2nc3cc(Br)c(Br)cc3n2C)c(OC)c1	34*	-12%	?	35*	45µM*	22%
Cc1nn(C)c2c1c(C(F)(F)F)cc(=O)n2C(C)C(=O)NCc1ccccc1 (stereo not drawn)	/	1%	/	/	1%	/
Cc1[nH]c2ccccc2c1C(Nc1nccs1)c1ccncc1 (stereo not drawn)	-10	7%	0%	-7	40µM*	5%
Cc1ccc(CN2C(=O)N(c3ccc(F)cc3)C(=O)C2CC(=O)Nc2ccc(Cl)cc2)cc1 (stereo not drawn)	/	-3%	/	/	5%	/
O=C(CCc1ccccc1)Nc1ccc2ccccc2n1	47*	-1%	-2%	104*	1%	-1%
Cc1nc(SCc2ccc(C#N)cc2)n[nH]1	18*	-2%	-19%	/	4%	-2%
SMILES	CHX counter	Tb PYK inh	Giardia FBPA inh	Shiga inhibitor	Sm TGR inh	LmPK inh
Fc1ccc2c(c1)C(c1ccncc1)=NNC(c1ccc(Cl)cc1)=N2	3	-12%	3%	18	9%	-1%
Cc1ccc(C)c(OCC(=O)N/N=C/c2c(C)nn(-c3ccccc3)c2Cl)c1C	-3	3%	11%	-2	-11%	-2%
CCOC(=O)N/N=C1\CCc2ccccc21	38*	-15%	-4%	73*	0%	-9%
COc1ccc(C(=O)N/N=C/c2cccc3cccnc23)cc1	-2	0%	-7%	-4	-1%	2%
Cc1cccc(-c2nc(CSc3nncn4c3cc3sccc34)c(C)o2)c1	/	4%	/	/	-2%	/
O=C(C=Cc1cccs1)c1ccccc1	/	3%	/	/	/	/
c1ccc(COc2ccc(CN3CCN(c4ccccn4)CC3)cc2)cc1	41*	2%	-12%	93*	0%	-8%
